Experimental findings from PubChem BioAssay AID602123 (The Scripps Research Institute Molecular Screening Center, 2011) are described below.

The campaign covered roughly 360,000 compounds. About 1,500 (0.42%) were called active. No stated cut-off is given here; in the data, active means inhibition above about 13% (passing the limit was not always enough); inactive means the rest. What follows is part of a selection rich in actives, with near analogues and random picks from the rest.

For orientation: inhibition means the relative decrease from the control value, in per cent.

The target in this experiment is Lon protease (Escherichia coli (strain K12)) (UniProt P0A9M0). Briefly: E. coli eLon protease inhibition – biochemical, fluorescence polarization, primary screen (AID 602123).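 Further: 0% = enzyme with probe and DMSO and 100% = no enzyme.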 The settings on record: purified E. coli Lon protease, at 7.94 µM, active compounds read high. (In fluorescence polarisation assays a small probe gives low polarisation when free and higher when bound to something large.)
Lon protease (Escherichia coli (strain K12)), sequence (P0A9M0 whole entry, looked up): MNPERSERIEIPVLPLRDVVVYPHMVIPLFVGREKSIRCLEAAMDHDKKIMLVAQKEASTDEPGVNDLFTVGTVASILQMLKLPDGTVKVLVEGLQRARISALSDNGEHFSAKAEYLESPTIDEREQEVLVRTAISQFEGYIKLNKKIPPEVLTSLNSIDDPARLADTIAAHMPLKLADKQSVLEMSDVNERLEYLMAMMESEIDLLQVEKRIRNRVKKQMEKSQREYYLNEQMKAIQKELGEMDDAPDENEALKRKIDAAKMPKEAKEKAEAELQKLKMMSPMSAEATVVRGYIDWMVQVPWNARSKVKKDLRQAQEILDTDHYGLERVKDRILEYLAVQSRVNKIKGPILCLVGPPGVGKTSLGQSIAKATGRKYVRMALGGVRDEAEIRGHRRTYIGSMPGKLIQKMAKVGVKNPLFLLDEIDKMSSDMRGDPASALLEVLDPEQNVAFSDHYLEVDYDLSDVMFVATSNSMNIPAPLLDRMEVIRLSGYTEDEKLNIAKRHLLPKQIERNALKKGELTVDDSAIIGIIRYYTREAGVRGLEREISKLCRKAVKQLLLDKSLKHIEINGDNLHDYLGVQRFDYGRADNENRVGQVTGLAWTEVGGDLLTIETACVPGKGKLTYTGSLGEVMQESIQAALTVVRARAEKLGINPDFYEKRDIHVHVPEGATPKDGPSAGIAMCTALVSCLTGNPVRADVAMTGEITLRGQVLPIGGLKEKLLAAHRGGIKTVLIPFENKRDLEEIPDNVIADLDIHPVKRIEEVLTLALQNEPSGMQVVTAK
`COc1ccc(COC(=O)N/N=C(\C)CC(=O)Nc2ccc(Cl)cc2)cc1`: the inhibition was 9.08% (inactive). To `CC1CC(C)CN(C(=O)COC(=O)c2ccc3ncsc3c2)C1` (stereo unspecified) belongs 0.01% (inactive); to `O=C(O)c1ccc(OCC2CCCO2)cc1` (stereo unspecified), -7.47% (inactive); to `Cc1cccc(N(Cc2ccccc2)C(=O)c2ccccc2F)c1`, 0.91% (inactive). `COc1ccc(-c2nc(CS(=O)CC(=O)NCc3cccnc3)c(C)o2)cc1OC` (stereo unspecified): the inhibition was -14.5% (inactive). As for `COCCn1c(SCC(=O)Nc2nc(C)cs2)nnc1C(C)C`, the figure is 6.46% (inactive). In the case of `Cn1c(C(=O)OC(C(=O)NC2CCCCC2)c2ccccn2)cc2sccc21` (stereo unspecified), the inhibition was 2.24% (inactive). Turning to `COc1ccc(S(=O)(=O)N2CCOCC2)cc1NC(=O)COc1ccccc1`, the inhibition was -17.8% (inactive). As for `CC(C)CCN(C(=O)c1csnn1)C(C(=O)NC1CCCC1)c1ccccc1` (stereo unspecified), the inhibition is 5.69% (inactive). To `CC(C)n1c(O)c(N=Nc2ccccn2)c2ccccc21` belongs -4.1% (inactive); to `CC1=C(C(=O)Nc2cccc(C(=O)NCC(C)c3ccccc3)c2)SCCO1` (stereo unspecified), 18.4% (inactive); to `CCCCOCCCNC(=O)C[C@@H]1C[C@@]2(C(=O)OC)CCCCC=C2N(CCC2=CCCCC2)C1=O`, 14.4% (active). In the case of `CCOC(=O)C1CCN(Cc2c(C(=O)N3CCOCC3)nc3c(C)cccn23)CC1`, the inhibition was -0.49% (inactive). For the compound `CCOCCOCCC(C(=O)O)P(=O)(c1ccccc1)c1ccccc1` (stereo unspecified), the inhibition was 1.28% (inactive).

For the compound `COC(=O)C[n+]1cccc2ccccc21`, the inhibition was 99.9% (active). In the case of `COc1cc(CNCc2ccc3c(c2)OCO3)c([N+](=O)[O-])cc1OC`, the inhibition was -8.35% (inactive). As for `Cc1ccc(N=C2SCCCN2C(=O)c2cccc(N3C(=O)CCC3=O)c2)cc1Cl`, the figure is 1.67% (inactive). As for `NC(=O)c1ccc(NC(=O)COC(=O)c2c3c(nc4ccccc24)/C(=C\c2ccc4c(c2)OCO4)CCC3)cc1`, the inhibition was 183% (active). As for `CCCN(CCC)C(=O)C1c2ccccc2Oc2ccccc21`, the inhibition was 151% (active). Take `O=C1c2cccc3c([N+](=O)[O-])ccc(c23)C(=O)N1CC1CCCO1` (stereo unspecified): the inhibition is 25.4% (active).

Consider `CCN(CC)C(=O)CSc1nnc(-c2ccc(S(=O)(=O)NCc3ccccc3Cl)cc2)o1`, for which the inhibition was 11.8% (inactive). To `C/C(CC(=O)Nc1ccc(Cl)cc1)=N\NC(=O)C(=O)NCCO` belongs -5.9% (inactive); to `O=C(COC(=O)CNC(=O)C1CCCCC1)Nc1cccc(F)c1`, -17.9% (inactive); to `O=C(C1=C(O)C(=O)N(c2ncccn2)C1c1cccs1)c1ccco1` (stereo unspecified), 44.3% (active). In the case of `CN(CC(=O)Nc1ccc(F)c(F)c1F)C(=O)C1CC(=O)N(C2CCCC2)C1` (stereo unspecified), the inhibition was -6.03% (inactive).

In the case of `CC(C)(C)NC(=O)NC(=O)COC(=O)C1c2ccccc2Oc2ccccc21`, the inhibition was 7.11% (inactive). As for `CCCCOP(=O)(c1ccc(N(C)C)cc1)C(O)c1cc(OC)ccc1OC` (stereo unspecified), the figure is 9.34% (inactive); as for `O=[N+]([O-])c1cccc(C=NN=Cc2ccccc2O)c1`, 0.97% (inactive); as for `CC(C)c1ccc(S(=O)(=O)N2CCN(C(C)C(=O)NC3CCCC3)CC2)cc1` (stereo unspecified), 8.04% (inactive). Turning to `CCc1ccc(CN2C(=O)c3ccccc3C2C(=O)NCC2CCCO2)cc1` (stereo unspecified), the inhibition is -0.17% (inactive). To `CCOC(=O)CC(NC(=O)C1c2ccccc2Oc2ccccc21)c1ccc(C)cc1` (stereo unspecified) belongs -23.2% (inactive); to `O=S(=O)(NC1CCCCC1N1CCN(c2ccccc2F)CC1)c1ccccc1` (stereo unspecified), -9.13% (inactive). To `Cc1ccccc1S(=O)(=O)NC(=O)C1(C)CCN1C(=O)C1(c2ccccc2)CCCC1` (stereo unspecified) belongs -3.92% (inactive).

As to `COC(=O)CNS(=O)(=O)c1ccc(Cc2ccc(S(=O)(=O)NCC(=O)OC)cc2)cc1`, the inhibition was 5.06% (inactive). With `N#CC1=C(N)Oc2cc(O)ccc2C1C1CCCCC1` (stereo unspecified), the inhibition was -1.88% (inactive). To `Oc1ccc2ccccc2c1N=Nc1nccs1` belongs 43.2% (active). With `COc1ccc(S(=O)(=O)N2CCCCC2c2cc(C(=O)NCc3ccc(F)cc3)no2)cc1` (stereo unspecified), the inhibition is -3.9% (inactive). As to `Cc1ccc(OCC(=O)Nc2cccc3c2CCCC3)cc1C`, the inhibition is -1.11% (inactive). As for `Cc1[nH]c2ccccc2c1CCN(Cc1cccs1)C(=S)NC(C)(C)C`, the figure is -6.78% (inactive).

As for `CC1(C)OC(=O)C(=CSc2ccc(C(C)(C)C)cc2)C(=O)O1`, the inhibition is -7.26% (inactive). As for `CC1CN(Cc2nc3c(c(=O)n(C)c(=O)n3C)n2Cc2cccc(Cl)c2)CC(C)O1` (stereo unspecified), the figure is -2.4% (inactive); as for `Cc1ccccc1Nc1nc(N)nc(CN2CCN(c3ccccn3)CC2)n1`, 16.7% (active). To `COc1cc(OC)cc(C(=O)NNC(=O)Cc2cccs2)c1` belongs -9.81% (inactive).

Regarding `O=C(C1CCCO1)N1CCN(C(=S)NC2CC2)CC1` (stereo unspecified), the inhibition was -2.14% (inactive). As to `CCN(CC(=O)NCc1ccc(Cl)cc1)C(=O)CSc1ccccc1`, the inhibition was -3.84% (inactive). As for `COc1cccc(NC(=O)N2C3CCCC2CC(NC(C)=O)C3)c1` (stereo unspecified), the figure is -2.6% (inactive); as for `CC(C)(C)C(=O)c1c(N)[nH]c(C(=O)c2ccccc2)c1-c1ccc(F)cc1`, -14.5% (inactive). With `COc1ccc(Nc2ccc([N+](=O)[O-])cn2)cn1`, the inhibition is 20.9% (active). Consider `Cc1ccc(S(=O)(=O)CCC(=O)OCc2ccccc2)cc1`, for which the inhibition was 15.9% (active). To `Cc1ccc(C(=O)OCC(=O)NCc2cc(C)c(O)c(C)c2)cc1S(=O)(=O)N1CCCCC1` belongs -7.17% (inactive); to `CCCn1c(SCC(=O)c2ccc3c(c2)OCCO3)nnc1C(C)C`, 3.55% (inactive); to `O=c1oc2ccccc2c(CNc2ccccc2)c1[N+](=O)[O-]`, -5.51% (inactive). As for `NC(=O)C1CCCN(CC(=O)N2CCN(c3ccccc3)CC2)C1` (stereo unspecified), the figure is -1.63% (inactive); as for `CS(=O)(=O)N(C(=O)NC(=O)NC1CCS(=O)(=O)C1)C1CCCCC1` (stereo unspecified), -6.98% (inactive); as for `CCN1CCN(C2CCCCC2NS(=O)(=O)c2ccc(Cl)cc2)CC1` (stereo unspecified), -11.9% (inactive). To `COc1ccc(C)cc1NC(=O)CNCc1cccs1` belongs 5.01% (inactive); to `Cc1ccc(S(=O)(=O)CCC(=O)OCC(=O)NCCc2ccc(S(N)(=O)=O)cc2)cc1`, -12.1% (inactive); to `CCN(CC)C(=O)CN(c1cccc(OC)c1)S(=O)(=O)c1ccc(C)cc1`, -0.24% (inactive).

Take `C[C@@H]1CN([C@H](C)CO)C(=O)CCCn2nncc2CO[C@@H]1CN(C)C(=O)OCc1ccccc1`: the inhibition is -12.2% (inactive). To `COc1ccc(CC(=O)Nc2ccc(-c3nnc(-c4ccccc4)o3)cc2)cc1` belongs 27.1% (active); to `NC1=C([N+](=O)[O-])C(c2ccccc2)C2=C(CCCC2=O)O1` (stereo unspecified), -4.86% (inactive). To `COc1ccc(C(CC(=O)c2ccccc2)S(=O)(=O)c2ccccc2)cc1` (stereo unspecified) belongs -2.33% (inactive); to `CCc1cc2c(=O)c(-c3nc4ccccc4n3C)c(CCCC(=O)O)oc2cc1OC(=O)C(C)(C)C`, -5.21% (inactive); to `Oc1ccc(N2CCN(C(=S)NCc3ccccc3)CC2)cc1`, 4.95% (inactive). To `C=CCn1c(=S)sc2c(=O)[nH]c(C)nc21` belongs 5.17% (inactive); to `COc1ccc2[nH]c(C)c(CCN(Cc3cccs3)C(=S)Nc3ccccc3OC)c2c1`, 18.1% (active); to `COc1ccc(C2C(C#N)=C(N)Oc3cc(N)ccc32)cc1OC` (stereo unspecified), -24.5% (inactive).

`O=C1c2ccccc2C(=O)c2c1cccc2N1CCN(CCO)CC1`: the inhibition was 17.6% (active). To `CCOCCCNS(=O)(=O)Cc1ccccc1` belongs 5.68% (inactive); to `CCC(C)(C)NC(=O)C(c1cccn1C)N(Cc1ccc(C)cc1)C(=O)Cn1nnc2ccccc21` (stereo unspecified), 0.29% (inactive); to `COc1cc([C@H](Cc2ccccc2)NC(C)=O)oc(=O)c1`, 17.6% (active).
